In all, about 5,400 compounds were measured (“IFI”: median about 2, highest 2% from about 22 on). The sample as a whole holds a higher share of the highest values than the screen did.

Results on 93 compounds are retold here after ChEMBL document CHEMBL1156829.

The nature of the assay: NOVARTIS: Inhibition Frequency Index (IFI) - the number of HTS assays where a compound showed > 50% inhibition/induction, expressed as a percentage of the number of assays in which the compound was tested. The assay is classed as functional.
`CN(C)c1oc(-c2ccc(Cl)cc2Cl)nc1[P+](c1ccccc1)(c1ccccc1)c1ccccc1` yielded an IFI of 20.4%.

In turn, `O=C1C(Sc2nnc[nH]2)=CC(=NS(=O)(=O)c2cccs2)c2ccccc21` showed an IFI of 25%.

Compound `CN(C)c1ccc(-c2cc(-c3ccccc3)[s+]c(-c3ccccc3)c2)cc1` had an IFI of 31.4%.

In the case of `CSc1oc(C(C)(C)C)nc1[P+](c1ccccc1)(c1ccccc1)c1ccccc1`, the IFI was determined as 23.2%.

For the compound `CCc1ccc(C=NNC(=O)COc2ccc3c(c2)OCO3)cc1`, the IFI turned out to be 0%.

`COc1ccc(CCNc2nc(NCCC3CCCN3C)ncc2C(=O)NCc2ccccc2)cc1OC` (stereo not drawn): the IFI came out at 1.92%.

Compound `CCN1C(=Cc2sc3ccc(O)cc3[n+]2CC)C=Cc2cc(C)ccc21` registered an IFI of 15.4%.

In turn, `Cc1cc(S(=O)(=O)NC(Cc2ccc([N+](=O)[O-])cc2)C(=O)O)c(Cl)cc1Cl` (stereo not drawn) had an IFI of 1.03%.

With `CCCCSc1oc(C)nc1[P+](c1ccccc1)(c1ccccc1)c1ccccc1`, the IFI worked out at 22.2%.

Take `CS[C@H]1SC[C@H]2C(=O)N(C)[C@@H](C(C)C)C(=O)OC[C@@H](NC(=O)c3cnc4ccccc4n3)C(=O)N[C@@H](C)C(=O)N(C)[C@@H]1C(=O)N(C)[C@@H](C(C)C)C(=O)OC[C@@H](NC(=O)c1cnc3ccccc3n1)C(=O)N[C@@H](C)C(=O)N2C`: the IFI was 34.6%.

For `CCCCNC(=O)C(CC)Sc1nnc(-c2ccc(C)cc2)c(-c2ccc(C)cc2)n1` (stereo not drawn), the IFI worked out at 0%.

Turning to `CCN1/C(=C/c2sc3ccccc3[n+]2CC)Sc2ccccc21`, the IFI is 21.9%.

Compound `CC(=O)N(C1=C(N2CCOCC2)C(=O)c2ccccc2C1=O)c1ccc(F)cc1` displayed an IFI of 24.7%.

With `Nc1ccc(-c2nc3cc(Cc4ccc5[nH]c(-c6ccc(N)cc6)nc5c4)ccc3[nH]2)cc1`, the IFI turned out to be 10.3%.

Regarding `CCc1ccc(-n2c(C(CC)N(CCC(C)C)C(=O)Nc3ccc(Cl)c(Cl)c3)nc3ccccc3c2=O)cc1` (stereo not drawn), the IFI is 6.67%.

In the case of `O=C1Cc2c([nH]c3ccc(OCc4ccccc4)cc23)C2CC=CCC12` (stereo not drawn), the IFI is 0%.

`CCOC(=O)c1c(-c2ccc3c(c2)OCO3)[nH]c2cc(OC)ccc2c1=O` registered an IFI of 0%.

Consider `CC(=O)N(C)C1=C(N2CCCCCC2)C(=O)c2ccccc2C1=O`, for which the IFI amounted to 22.5%.

The compound `CCCCOc1ccc(C(=O)Oc2ccccc2-c2nc3cc(C)ccn3c2NC(C)(C)CC(C)(C)C)cc1` showed an IFI of 4.67%.

Consider `Nc1ccc(-c2nc3cc(Oc4ccc5[nH]c(-c6ccc(N)cc6)nc5c4)ccc3[nH]2)cc1`, for which the IFI amounted to 15.4%.

`CCN1C(=Cc2sc3ccccc3[n+]2C)C=Cc2ccc(C)cc21` showed an IFI of 23.8%.

The compound `CCN1/C(=C/c2cccc[n+]2C)Sc2ccc(OC)cc21` gave an IFI of 15.4%.

In turn, `CCN1/C(=C/c2cccc[n+]2C)C=Cc2ccc(C)cc21` came in with an IFI of 7.79%.

As for `CN(C)c1ccc(/C=C/c2cccc[n+]2C)cc1`, the IFI came out at 6.3%.

`Cc1ccc(S(=O)(=O)N=C2C=C(Sc3nc4ccccc4[nH]3)C(=O)c3ccccc32)cc1` showed an IFI of 12.7%.

`CC[n+]1c(C)cc2c([nH]c3ccccc32)c1C`: the IFI came to 3.03%.

`CC(C)(C)NC(=O)C(c1cccs1)N(CCCN1CCOCC1)C(=O)c1ccc(-c2ccccc2)[nH]1` (stereo not drawn): the IFI came to 3.26%.

The compound `CCCN1/C(=C/c2sc3ccccc3[n+]2CC)C=Cc2ccccc21` gave an IFI of 23.1%.

As to `S=C(NN=Cc1ccccn1)NC1CC2CC1C1C=CCC21` (stereo not drawn), the IFI was determined as 32.5%.

For `O=C(Nc1nc(-c2ccccc2)cs1)c1ccccc1O`, the IFI was 9.79%.

As to `CCN1/C(=C/c2sc3ccc(OC)cc3[n+]2CC)C=Cc2cc(C)ccc21`, the IFI was 23.1%.

`Cc1ccc2ncnc(Nc3cccc(C(F)(F)F)c3)c2c1` came in with an IFI of 4.41%.

In the case of `C=CC1(C)CC23CC(C(OC(=O)c4ccccc4)c4ccnc5ccccc45)N2CCC13` (stereo not drawn), the IFI was found to be 3.64%.

The compound `Nc1nc(N)c2c(OCc3ccc(C(F)(F)F)cc3)cccc2n1` showed an IFI of 7.63%.

Take `Cc1ccc(CNC(=O)C2CNCC2c2ccc(C(F)(F)F)cc2)cc1` (stereo not drawn): the IFI stood at 2.82%.

For `C=CCSC1=NC2(CC(c3ccccc3)c3cc(Cl)c(O)cc3O2)CC(C)(C)N1` (stereo not drawn), the IFI worked out at 0%.

Take `CCOc1cc(-c2nc3c(=O)n(C)c(=O)nc-3n(C)n2)ccc1OC(C)C`: the IFI is 30.8%.

Turning to `CN(C)c1ccc(C(=C2C=CC(=[N+](C)C)C=C2)c2ccc(N(C)C)cc2)cc1`, the IFI was found to be 25.7%.

For `CCN1/C(=C/c2cccc[n+]2C)C=Cc2cc(C)ccc21`, the IFI came to 15.4%.

The compound `COc1ccc2nc3cc(Cl)ccc3c(NCCN(CCN)CCN)c2c1` showed an IFI of 14.5%.

As for `COc1ccc2c(c1)C(C)(CC#N)C(=O)N2C` (stereo not drawn), the IFI is 1.51%.

In turn, `C=CCSc1oc(-c2ccco2)nc1[P+](c1ccccc1)(c1ccccc1)c1ccccc1` registered an IFI of 23.1%.

`CC[n+]1c(/C=C/N(C)c2ccccc2)n(-c2ccccc2)c2ccc(-c3nc4ccccc4s3)cc21` registered an IFI of 29.2%.

As to `Brc1ccc(C=NNc2nc3ccccc3[nH]2)cc1`, the IFI is 9.02%.

As to `CCOC(=O)c1sc2nc(N)c(C#N)c(-c3cccs3)c2c1N`, the IFI stood at 1.35%.

In turn, `CCOc1cc(-c2nnc3[nH]c(=O)n(C)c(=O)c3n2)ccc1OC(C)C` gave an IFI of 4.44%.

Compound `Cc1c(-c2ccccc2)c2ccccc2n1CCc1ccc(C)[n+](C)c1` returned an IFI of 1.22%.

`CC1CCCCN1CCCNc1ncc(C(=O)NCCc2ccccc2)c(NCC2CCCO2)n1` (stereo not drawn) registered an IFI of 3.81%.

Take `O=S(=O)(NC1CCCC1)c1cccc2nonc12`: the IFI amounted to 0%.

The compound `CCOC(=O)c1c(-c2ccc3c(c2)OCO3)[nH]c2cccc(OC)c2c1=O` gave an IFI of 0%.

In turn, `CC(=O)N(C1=C(N2CCOCC2)C(=O)c2ccccc2C1=O)c1ccc(I)cc1` came in with an IFI of 18.7%.

On to `CCCC1=[N+](CC(=O)c2ccc(C)cc2)CCn2c(C)ccc21`, for which the IFI was 5.75%.

Compound `CC(=O)N(C1=C(N(C)C)C(=O)c2ccccc2C1=O)c1ccc(Cl)c(Cl)c1` displayed an IFI of 7.69%.

As for `CN1C=CC(=Cc2sc3ccccc3[n+]2C)C=C1`, the IFI was 0%.

Regarding `CCCCCc1ccc(OCCOCC[n+]2ccccc2)c(CCCCC)c1`, the IFI came out at 4.54%.

Regarding `COc1ccc2[nH]c(=O)c(CN(C(=S)Nc3ccccc3OC)C3CCCC3)cc2c1`, the IFI is 2.17%.

The compound `CCCc1c(C)nc2ccc(Br)cc2c1O` showed an IFI of 3.03%.

The compound `COc1cccc(-c2ccc(O)c(CN(C)CC(O)c3ccccc3)c2)n1` (stereo not drawn) displayed an IFI of 2.56%.

Regarding `O=c1c2ccccc2[nH]c2ccc(F)cc12`, the IFI stood at 0%.

`CCN1/C(=C\C=C2/SC(=S)N(c3ccccc3)C2=O)C(C)(C)c2cc(-c3ccccc3)ccc21` came in with an IFI of 25%.

Consider `CC(=O)NCCc1ccc(O)cc1`, for which the IFI is 1.48%.

For the compound `CC(C)(C)c1ccc(CNC(=O)C(Cc2ccc(O)cc2)c2ccccc2)cc1` (stereo not drawn), the IFI was determined as 0%.

As to `COc1ccc(C2=C(c3ccc(OC)cc3)C3(c4ccccc4)C(=O)C2(c2ccccc2)C2C(=O)N(c4ccc(F)cc4)C(=O)C23)cc1` (stereo not drawn), the IFI was determined as 0%.

As for `Cc1ccc(-c2cc(C(=O)OCC(=O)c3cccc([N+](=O)[O-])c3)c3cc(C)ccc3n2)cc1`, the IFI was determined as 0%.

`CCOC(=O)C1CCN(C(=O)c2cc(C(C)(C)C)nn2Cc2ccc(Cl)cc2Cl)CC1` came in with an IFI of 1.63%.

`O=c1cc[nH]c2cc(N3CCCCCC3)c(F)cc12`: the IFI is 0%.

The compound `CC(=O)c1ccc2c3c(onc13)-c1ccccc1C2=O` registered an IFI of 0%.

With `Oc1ccc(-c2cncc(NCc3ccccc3)n2)cc1`, the IFI is 0%.

Consider `Cc1ccc(C=Cc2ccc(N(C)C)cc2)[n+](C)c1`, for which the IFI stood at 15.4%.

For the compound `Cc1ccc(NC(=O)C2CSC(c3cccc(F)c3)N2C(=O)c2ccc(C(C)(C)C)cc2)cc1C` (stereo not drawn), the IFI turned out to be 4.25%.

As to `OCCCNc1cc(-c2ccccn2)nc(-c2ccccn2)n1`, the IFI amounted to 15.4%.

The compound `N=c1c2ccccc2nnn1-c1ccc(C(F)(F)F)cc1` yielded an IFI of 2.53%.

`C=CCSc1nc2sc3c(c2c(=O)n1-c1ccccc1)CCN(C)C3` yielded an IFI of 7.55%.

Compound `Clc1ccccc1-c1nc([P+](c2ccccc2)(c2ccccc2)c2ccccc2)c(N2CCOCC2)o1` gave an IFI of 25.9%.

Turning to `Clc1ccccc1Nc1nc2nonc2nc1Nc1cccc(Br)c1`, the IFI is 15.4%.

Regarding `CN(C)c1ccc(-c2nc(-c3ccc(-c4[nH]c(-c5ccc(N(C)C)cc5)nc4-c4ccccc4)cc3)c(-c3ccccc3)[nH]2)cc1`, the IFI came out at 12.5%.

`CCN1/C(=C\C=C\C2=[N+](C)c3ccccc3C2(C)C)N(c2ccccc2)c2ccccc21` registered an IFI of 28.6%.

In the case of `OC1(c2ccc3ccccc3c2)c2c(c3ccccc3c3ccccc23)C2=NCCN21` (stereo not drawn), the IFI came to 3.25%.

Compound `COc1ccc(Nc2nc(NN=Cc3cccc([N+](=O)[O-])c3OC)nc(Nc3ccc([N+](=O)[O-])cc3)n2)cc1` returned an IFI of 6.49%.

`CCN1/C(=C/c2sc3cc(OC)c(OC)cc3[n+]2CC)C=Cc2ccccc21` came in with an IFI of 23.1%.

On to `c1ccc(-c2cc(NCCCN3CCOCC3)nc(-c3ccccn3)n2)nc1`, for which the IFI was 15.4%.

In turn, `COc1cccc(N2C(=O)/C(=C/c3cccnc3)SC2=S)c1` yielded an IFI of 0%.

Take `COc1nc(C)nc(NC(=O)NC(=O)c2c(OC)ccc([N+](=O)[O-])c2OC)n1`: the IFI came to 2.61%.

Take `O=C(Cc1ccccc1)Nc1ccc(C(=O)Nc2ccc(-c3nc4ccc(NC(=O)c5ccc(NC(=O)Cc6ccccc6)cc5)c(Cl)c4[nH]3)cc2)cc1`: the IFI came to 7.58%.

Turning to `Nc1ccc(-c2nc3cc(Oc4ccc(Oc5ccc6[nH]c(-c7ccc(N)cc7)nc6c5)cc4)ccc3[nH]2)cc1`, the IFI turned out to be 5.8%.

Consider `CCN1/C(=C/c2sc3ccc(-c4ccccc4)cc3[n+]2CCO)C=Cc2ccccc21`, for which the IFI came to 7.14%.

Regarding `CC(C(=O)NCCCN)N(Cc1ccccc1)S(C)(=O)=O` (stereo not drawn), the IFI was 3.92%.

With `OC(Cn1nnc2ccccc21)Cn1c2ccc(Br)cc2c2cc(Br)ccc21` (stereo not drawn), the IFI is 2.01%.

`COc1cccc2c1C(=O)C1C(O)=C3C(=C(O)C1C2=O)CC(O)(C(C)=NN=C1CC(C)(C)N(O)C(C)(C)C1)CC3OC1CC(C)(N)C(O)CO1` (stereo not drawn) returned an IFI of 21.4%.

In turn, `COC(=O)c1sc2nc(CN3CCC(C)CC3)ccc2c1NC(=O)c1ccc(C)s1` registered an IFI of 1.74%.

`Cc1ccc(S(=O)(=O)NC(Cc2ccccc2)C(=O)N2CCC(C3CCN(C(=O)c4ccc([N+](=O)[O-])o4)CC3)CC2)cc1` (stereo not drawn) came in with an IFI of 7.69%.

For the compound `Cc1ccccc1CN1CCN(C/C=C/c2ccccc2)CCC1=O`, the IFI stood at 0.962%.

In turn, `CCN1/C(=C/C2=CC(=C/c3sc4ccccc4[n+]3CC)/CC(C)(C)C2)C=Cc2ccccc21` came in with an IFI of 9.43%.
